Assay results from PubChem BioAssay AID1159580 (chemical genetic matrix, 2015).
The campaign covered roughly 5,500 compounds. About 2,000 (36%) were called active. Roughly 18% stayed inconclusive and do not appear here. Some of the results follow. A number with no mark means an inactive call. Cut-off read from the data, not from the text of the source: active = normalized growth mostly below about 0.91 (no sharp cut-off); inconclusive = no clear call, values can overlap the other calls; inactive = mostly above about 0.92.

Assay: chemical genetic growth profiling, strain panel (AID 1159580);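 note: tested at 20 µM; growth read once vehicle control cultures reached saturation at 30 °C; 1 = growth at the plate median or of vehicle wells; lower values mean less growth of the strain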
Conditions: growth OD

C#C[C@]1(O)CCC2C3CCC4=C(CCC(=O)C4)C3CC[C@@]21C (some centres undefined)
normalized growth (S. cerevisiae deletion strains, locus YJR075W, strain HOC1, active compounds read low): 1.02
normalized growth (S. cerevisiae deletion strains, locus YKL009W, strain mrt4, active compounds read low): 0.974
normalized growth (S. cerevisiae deletion strains, locus YKL068W, active compounds read low): 1.01
normalized growth (S. cerevisiae deletion strains, locus YKL085W, strain MDH1 (second series), active compounds read low): 1.01
normalized growth (S. cerevisiae deletion strains, locus YKL085W, strain MDH1, active compounds read low): 1.01
normalized growth (S. cerevisiae deletion strains, locus YKL160W, strain elf1, active compounds read low): 0.998
normalized growth (S. cerevisiae deletion strains, locus YKL190W, strain CNB1, active compounds read low): 1.04
normalized growth (S. cerevisiae deletion strains, locus YKR001C, strain vps1, active compounds read low): 1.01
normalized growth (S. cerevisiae deletion strains, locus YKR026C, strain gcn3, active compounds read low): 0.986
normalized growth (S. cerevisiae deletion strains, locus YKR091W, strain srl3, active compounds read low): 0.982
normalized growth (S. cerevisiae deletion strains, locus YLL001W, strain dnm1, active compounds read low): 1
normalized growth (S. cerevisiae deletion strains, locus YLL026W, active compounds read low): 0.994
normalized growth (S. cerevisiae deletion strains, locus YLL041C, strain sdh2, active compounds read low): 0.977
normalized growth (S. cerevisiae deletion strains, locus YLR027C, strain aat2, active compounds read low): 0.983
normalized growth (S. cerevisiae deletion strains, locus YLR039C, strain RIC1, active compounds read low): 0.911
normalized growth (S. cerevisiae deletion strains, locus YLR058C, strain SHM2, active compounds read low): 1.01
normalized growth (S. cerevisiae deletion strains, locus YLR102C, strain apc9, active compounds read low): 1.01
normalized growth (S. cerevisiae deletion strains, locus YLR113W, strain HOG1, active compounds read low): 0.852
normalized growth (S. cerevisiae deletion strains, locus YLR221C, strain rsa3, active compounds read low): 0.96
normalized growth (S. cerevisiae deletion strains, locus YLR258W, strain gsy2, active compounds read low): 0.973
normalized growth (S. cerevisiae deletion strains, locus YLR262C, strain YPT6 (second series), active compounds read low): 0.825 (active)
normalized growth (S. cerevisiae deletion strains, locus YLR262C, strain YPT6, active compounds read low): 0.868
normalized growth (S. cerevisiae deletion strains, locus YLR268W, strain sec22, active compounds read low): 0.959
normalized growth (S. cerevisiae deletion strains, locus YLR320W, strain mms22, active compounds read low): 0.963
normalized growth (S. cerevisiae deletion strains, locus YLR330W, strain CHS5, active compounds read low): 1.02
normalized growth (S. cerevisiae deletion strains, locus YLR342W, strain FKS1 (second series), active compounds read low): 0.953
normalized growth (S. cerevisiae deletion strains, locus YLR342W, strain FKS1, active compounds read low): 0.968
normalized growth (S. cerevisiae deletion strains, locus YLR357W, strain rsc2, active compounds read low): 1.03
normalized growth (S. cerevisiae deletion strains, locus YLR370C, strain arc18, active compounds read low): 0.97
normalized growth (S. cerevisiae deletion strains, locus YLR371W, strain rom2, active compounds read low): 1
normalized growth (S. cerevisiae deletion strains, locus YLR384C, strain iki3, active compounds read low): 0.974
normalized growth (S. cerevisiae deletion strains, locus YLR418C, strain cdc73, active compounds read low): 0.961
normalized growth (S. cerevisiae deletion strains, locus YML016C, strain PPZ1, active compounds read low): 1.01
normalized growth (S. cerevisiae deletion strains, locus YML032C, strain rad52, active compounds read low): 0.975
normalized growth (S. cerevisiae deletion strains, locus YML120C, strain ndi1, active compounds read low): 0.97
normalized growth (S. cerevisiae deletion strains, locus YML124C, strain tub3, active compounds read low): 1.01
normalized growth (S. cerevisiae deletion strains, locus YMR058W, strain fet3, active compounds read low): 0.963
normalized growth (S. cerevisiae deletion strains, locus YMR078C, strain ctf18, active compounds read low): 1
normalized growth (S. cerevisiae deletion strains, locus YMR125W, strain sto1, active compounds read low): 1.01
normalized growth (S. cerevisiae deletion strains, locus YMR129W, active compounds read low): 0.972
normalized growth (S. cerevisiae deletion strains, locus YMR205C, strain PFK2, active compounds read low): 0.978
normalized growth (S. cerevisiae deletion strains, locus YMR223W, strain ubp8, active compounds read low): 1.01
normalized growth (S. cerevisiae deletion strains, locus YMR231W, strain pep5, active compounds read low): 0.981
normalized growth (S. cerevisiae deletion strains, locus YMR307W, strain GAS1, active compounds read low): 0.989
normalized growth (S. cerevisiae deletion strains, locus YNL067W, strain RPL9B, active compounds read low): 1.02
normalized growth (S. cerevisiae deletion strains, locus YNL071W, strain lat1, active compounds read low): 0.963
normalized growth (S. cerevisiae deletion strains, locus YNL128W, strain TEP1, active compounds read low): 1.03
normalized growth (S. cerevisiae deletion strains, locus YNL153C, strain GIM3, active compounds read low): 1.03
normalized growth (S. cerevisiae deletion strains, locus YNL183C, strain NPR1, active compounds read low): 0.919
normalized growth (S. cerevisiae deletion strains, locus YNL209W, strain ssb2, active compounds read low): 0.989
normalized growth (S. cerevisiae deletion strains, locus YNL233W, strain BNI4, active compounds read low): 0.998
normalized growth (S. cerevisiae deletion strains, locus YNL248C, strain rpa49, active compounds read low): 0.96
normalized growth (S. cerevisiae deletion strains, locus YNL250W, strain rad50, active compounds read low): 0.992
normalized growth (S. cerevisiae deletion strains, locus YNL271C, strain bni1, active compounds read low): 0.991
normalized growth (S. cerevisiae deletion strains, locus YNL298W, strain CLA4, active compounds read low): 0.986
normalized growth (S. cerevisiae deletion strains, locus YNL307C, strain MCK1, active compounds read low): 0.99
normalized growth (S. cerevisiae deletion strains, locus YNL322C, strain KRE1 (second series), active compounds read low): 0.97
normalized growth (S. cerevisiae deletion strains, locus YNR049C, strain mso1, active compounds read low): 0.982
normalized growth (S. cerevisiae deletion strains, locus YNR052C, strain pop2, active compounds read low): 0.992
normalized growth (S. cerevisiae deletion strains, locus YOL006C, strain TOP1, active compounds read low): 0.931
normalized growth (S. cerevisiae deletion strains, locus YOL012C, strain htz1): 1.9
normalized growth (S. cerevisiae deletion strains, locus YOL147C, strain pex11, active compounds read low): 1.01
normalized growth (S. cerevisiae deletion strains, locus YOR001W, strain rrp6, active compounds read low): 0.936
normalized growth (S. cerevisiae deletion strains, locus YOR061W, strain CKA2, active compounds read low): 1
normalized growth (S. cerevisiae deletion strains, locus YOR069W, strain VPS5, active compounds read low): 1.02
normalized growth (S. cerevisiae deletion strains, locus YOR070C, strain gyp1, active compounds read low): 1
normalized growth (S. cerevisiae deletion strains, locus YOR080W, strain dia2, active compounds read low): 0.999
normalized growth (S. cerevisiae deletion strains, locus YOR083W, strain WHI5, active compounds read low): 0.985
normalized growth (S. cerevisiae deletion strains, locus YOR106W, strain vam3, active compounds read low): 0.991
normalized growth (S. cerevisiae deletion strains, locus YOR136W, strain idh2, active compounds read low): 1
normalized growth (S. cerevisiae deletion strains, locus YOR144C, strain elg1, active compounds read low): 1
normalized growth (S. cerevisiae deletion strains, locus YOR184W, strain ser1, active compounds read low): 0.898
normalized growth (S. cerevisiae deletion strains, locus YOR231W, strain MKK1, active compounds read low): 0.919
normalized growth (S. cerevisiae deletion strains, locus YOR265W, strain rbl2, active compounds read low): 0.987
normalized growth (S. cerevisiae deletion strains, locus YOR270C, strain vph1, active compounds read low): 0.955
normalized growth (S. cerevisiae deletion strains, locus YOR290C, strain snf2, active compounds read low): 0.932
normalized growth (S. cerevisiae deletion strains, locus YOR316C, strain cot1, active compounds read low): 1
normalized growth (S. cerevisiae deletion strains, locus YPL051W, strain arl3, active compounds read low): 0.983
normalized growth (S. cerevisiae deletion strains, locus YPL078C, strain atp4, active compounds read low): 0.93
normalized growth (S. cerevisiae deletion strains, locus YPL106C, strain sse1, active compounds read low): 1.03
normalized growth (S. cerevisiae deletion strains, locus YPL240C, strain hsp82, active compounds read low): 0.981
normalized growth (S. cerevisiae deletion strains, locus YPL241C, strain CIN2, active compounds read low): 1.02
normalized growth (S. cerevisiae deletion strains, locus YPL256C, strain CLN2, active compounds read low): 0.838
normalized growth (S. cerevisiae deletion strains, locus YPR119W, strain clb2, active compounds read low): 1
normalized growth (S. cerevisiae deletion strains, locus YPR141C, strain kar3, active compounds read low): 1.01
normalized growth (S. cerevisiae deletion strains, locus YPR163C, strain tif3, active compounds read low): 1.02
normalized growth (S. cerevisiae deletion strains, locus YPR167C, strain met16, active compounds read low): 1
normalized growth (S. cerevisiae deletion strains, strain wtn01, active compounds read low): 0.996
normalized growth (S. cerevisiae strains, strain wild type, active compounds read low): 1.03
